# Gal4-VP16 FLuc: inhibits Gal4-VP16 luciferase reporter, ROR gamma counter-screen. Drosophila S2 Gal4-VP16 UAS-luciferase, luminescence, 20 h. Potency, µM (doses to about 53.6 µM), for the others: top-dose activity, negative = inhibition, usual class: inhibitors. 3.5% of 310,000 active. AID 2546;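 also: Gal4-VP16 expression switched on by copper sulfate through the metallothionein promoter; potency is read from the fitted curve at half-maximal effect; nearly all actives have a fitted effect of over 50% in size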
# LDHA inh: LDHA (human) enzyme inhibition; P00338; purified LDHA, NADH/diaphorase-resazurin fluorescence; hits give low values; activity change, % (values are at about 110 or 230 µM); 0.15% of 480,000 active; AID 1347041; in the data active = activity change below about -30%; inconclusive = mostly about -25% to -30%;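 also: plate controls were DMSO wells for no effect and wells without enzyme for full effect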
#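 Human LDH5 (2 nM) was incubated with 0.06 mM NADH and 0.2 mM pyruvate for 5 min at room temperature in Tris pH 7.4. Remaining NADH was coupled through diaphorase/resazurin, and resorufin fluorescence was read at 0 and 20 min.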
# IL1B secr inh: blocks inflammasome-driven IL-1 beta release; THP-1 LPS/ATP IL-1B secretion, AlphaLISA, 16 h; hits give low values; activity change, % at 57.5 µM; 4.7% of 360,000 active; AID 743279; in the data active = activity change below about -50%; inconclusive = mostly about -30% to -49%
#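 Secreted IL-1B measured by AlphaLISA bead assay after 16 h compound exposure of THP-1 cells; compounds (final up to 57.5 uM) added 1 h before LPS (250 ng/mL) and ATP (1.25 mM) stimulation; lower signal means less secretion.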
# TDP1 cell noCPT: qHTS for Inhibitors of human tyrosyl-DNA phosphodiesterase 1 (TDP1): qHTS in cells in absence of CPT; DT40 Tdp1-/- hTDP1 cells, no CPT, ATP luminescence, 48 h; Potency, µM (highest dose often 46.2 µM), without a hit: at the top dose activity change, negative = growth inhibition, most hits filed as inhibitors; 15% of 420,000 active; AID 686978, 2013; also: potency is read from the fitted curve at half-maximal effect; nearly all actives have a fitted effect of over 55% in size
#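 No-CPT arm: Tdp1-/-;hTDP1 DT40 cells (400/well) plus compounds, incubated ≥48 hr at 37 °C. Readout CellTiter-Glo luminescence.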
# DT40 TDP1 CPT: DT40-hTDP1 cell growth loss with CPT; chicken DT40 Tdp1-/-;hTDP1 cells + 20 nM CPT, ATP luminescence, 48 h; Potency, µM (doses to about 46.2 µM), for inactives: at the highest dose activity change, negative = growth inhibition, hits mostly inhibitors; 12% of 420,000 active; AID 686979; also: potency is read from the fitted curve at half-maximal effect; nearly all actives have a fitted effect of over 55% in size
#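 Chicken DT40 Tdp1-/- cells complemented with human TDP1, 400 cells/well, exposed to compounds plus 20 nM camptothecin for at least 48 h at 37 C; viability read as ATP content by CellTiter-Glo luminescence.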
# RORg inh: inhibitors of mouse ROR gamma transcriptional activity; P51450; Drosophila S2 Gal4-RORgamma UAS-luciferase reporter, 20 h; Potency, µM (highest dose often 53.6 µM), inactives show top-dose activity change, negative = inhibition, actives largely listed as inhibitors; 5.4% of 310,000 active; AID 2551; also: potency is read from the fitted curve at half-maximal effect; nearly all actives have a fitted effect of over 60% in size
# Target sequence (P51450 whole entry, looked up, the tested form may be a part): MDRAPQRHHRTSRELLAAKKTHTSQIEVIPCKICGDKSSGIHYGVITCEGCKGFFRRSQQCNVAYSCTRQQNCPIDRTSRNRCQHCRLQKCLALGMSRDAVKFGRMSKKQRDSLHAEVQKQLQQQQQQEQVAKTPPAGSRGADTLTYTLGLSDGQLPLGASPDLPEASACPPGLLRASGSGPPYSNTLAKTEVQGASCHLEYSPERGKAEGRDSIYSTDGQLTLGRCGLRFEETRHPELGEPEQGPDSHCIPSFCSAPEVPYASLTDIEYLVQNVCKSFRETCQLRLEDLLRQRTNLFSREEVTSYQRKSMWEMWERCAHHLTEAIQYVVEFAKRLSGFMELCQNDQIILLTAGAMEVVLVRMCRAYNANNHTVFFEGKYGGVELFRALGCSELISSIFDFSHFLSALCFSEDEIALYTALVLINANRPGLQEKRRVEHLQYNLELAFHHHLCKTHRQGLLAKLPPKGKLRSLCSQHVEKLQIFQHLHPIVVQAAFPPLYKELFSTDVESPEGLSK
#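 Schneider cells (Drosophila), stable Gal4 DBD–ROR gamma + UAS-luc; 1 hr cmpd preincubation; Cu2+ induction 700 uM final; 20 hr ambient; luminescence.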
# Numbers without * were called inactive; ? = inconclusive; . = no result shown; [ ] = dose if it differs, or a comment. An excerpt weighted towards active compounds, which were near 18% of everything screened. Unless noted, calls follow the shape of the dose curve; as a rule, active = well fitted curve in the direction sought with a large enough effect; inconclusive = small, poorly fitted or top-dose-only effect, or another doubt; inactive = no such curve, though single readings can be large; an effect the other way counts as inactive or inconclusive. Unless noted, % is scaled to controls: 0 for no effect and ±100 for the full control effect.
SMILES,Gal4-VP16 FLuc,LDHA inh,IL1B secr inh,TDP1 cell noCPT,DT40 TDP1 CPT,RORg inh
COc1cccc(C(=O)CC(=O)C(=O)Nc2cccc([N+](=O)[O-])c2C)c1,?,6,-92*,12µM*,15µM*,14µM*
CC(C)c1ccc(C(=O)NCCCN2CCOCC2)cc1,0%,-3,15,16%,-4%,26%
Cc1cccc(-n2c3c(cc(C#N)c2=O)C(=O)CC(c2ccccc2)C3)c1C (configuration not stated),.,5,.,.,.,.
Cc1sc2nc(SCc3ccc(F)cc3Cl)n(CCCN3CCOCC3)c(=O)c2c1C,.,2,.,.,.,.
Oc1c(C(Nc2ccccn2)c2ccccc2F)ccc2cccnc12 (configuration not stated),.,-5,.,16µM*,?,.
CCOC(=O)c1ccc(NC(=O)C2(c3ccccc3)CCCC2)cc1,-2%,-8,27,?,?,35%
Cc1cccc(-c2nc(=S)c3c(n2Cc2ccco2)CCCC3)c1,?,-4,6,?,21µM*,11µM*
COc1ccc(/C=C/C(=O)OCc2cc(=O)oc3cc(C)ccc23)cc1,.,0,.,.,.,.
CCC(CO)NS(=O)(=O)c1cc(Cl)c(Cl)cc1Cl (configuration not stated),.,3,.,.,.,.
CC/C=C(/C)C(=O)NCC(c1cccs1)N(C)C (configuration not stated),.,0,.,.,.,.
O=C(Nc1cccnc1)C1Cc2c(-c3ccccc3Oc3ccccc3)ccnc2O1 (configuration not stated),.,-3,?,23µM*,?,.
Cc1ccc(C)c2[nH]c(=O)c(CN(Cc3nnnn3C3CCCCC3)CC3CCCO3)cc12 (configuration not stated),-21%,6,?,23µM*,15µM*,38%
O=C(CN1CCN(CC(=O)N2CCC(Cc3ccccc3)CC2)CC1)Nc1ccccc1Cl,.,-11,.,.,.,.
CCN(Cc1ccc(NC(C)=O)cc1)CC1CCCN(CCc2cccc(OC)c2)C1 (configuration not stated),-9%,-9,-11,21µM*,?,3%
Cc1ccc(CN2CCC(Oc3cccc(C(=O)N(C)CCN(C)C)c3)CC2)cc1C,-1%,-1,-65*,?,?,-8%
O/C=c1\ccc2cccc3nc(C(F)(F)F)nc1c23,-1%,32,-1,21µM*,10µM*,-10%
COc1ccc(NS(=O)(=O)c2ccc(C)c(C(=O)Nc3ccc4oc(C)nc4c3)c2)cc1,.,2,.,.,.,.
CCCCCC(C)NC(=S)NC(=O)c1cc(S(=O)(=O)N2CCOCC2)ccc1C (configuration not stated),11µM*,2,-1,?,?,10µM*
Cc1ccc(NC(=O)c2nc(S(C)(=O)=O)ncc2N(Cc2ccccc2)Cc2ccco2)c(C)c1,.,-5,.,18µM*,13µM*,.
CC(=O)c1c(C)[nH]c(C(=O)OCC(=O)N2c3ccccc3NC(=O)C2(C)C)c1C,7%,-4,41,?,35%,-1%
COc1ccc(S(=O)(=O)NCc2cccnc2)cc1NC(=O)c1ccccc1,-2%,1,12,-18%,-6%,4%
CCc1ccc(/C=C2/SC(=S)N(CCC(=O)NCCCN3CCOCC3)C2=O)cc1,6%,0,-30,-21%,-30%,16%
CCN(CCCNC(=O)c1cc2cc3ccc(OC)cc3nc2s1)c1cccc(C)c1,.,0,.,?,?,.
COc1ccc(C(C)=O)cc1CN1CCCC1,.,4,.,.,.,.
COC(=O)c1cc(OC)c(OC)cc1NCC(=O)Nc1ccc(OC)c(OC)c1,?,6,7,13µM*,21µM*,?
Cc1ccccc1NC(=O)CCC(=O)N/N=C/c1cc([N+](=O)[O-])ccc1O,?,8,23,16µM*,?,4µM*
CCC(=O)N1CCC2(CC1)Oc1ccc(F)cc1C(=O)C21CC(c2ccc(Cl)cc2)=NO1 (configuration not stated),-3%,-1,?,26µM*,?,32%
COc1ccccc1N1CCN(C(=O)C2CCCN(S(=O)(=O)c3ccc4c(c3)CCCN4C(C)=O)C2)CC1 (configuration not stated),7.9µM*,3,13,8.2µM*,8.2µM*,23%
CCc1ccc2[nH]c(=O)c(CN(Cc3ccco3)Cc3nnnn3Cc3ccco3)cc2c1,.,-1,.,13µM*,?,.
O=C(Oc1ccccc1C(=O)Nc1ccccc1)c1ccc(Br)c([N+](=O)[O-])c1,?,0,-73*,?,-21%,16%

# Compound activity from PubChem.
